Laboratory results reported in PubChem BioAssay AID1159580 (chemical genetic matrix, 2015).
Out of some 5,500 compounds screened, about 2,000 (36%) were called active. Inconclusive results (about 18%) are left out. No stated cut-off is given here; in the data, active means normalized growth mostly below about 0.91 (no sharp cut-off); inconclusive means no clear call, values can overlap the other calls; inactive means mostly above about 0.92. Some of the results follow.

Assay: chemical genetic growth profiling, strain panel (AID 1159580);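 further: tested at 20 µM; growth read once vehicle control cultures reached saturation at 30 °C; 1 = growth at the plate median or of vehicle wells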
Settings: S. cerevisiae deletion strains, growth OD
[1] = locus YDL101C, strain DUN1, stronger effect = lower value
[2] = locus YHR030C, strain SLT2, stronger effect = lower value
[3] = locus YAL013W, strain DEP1, stronger effect = lower value
[4] = locus YBR229C, strain ROT2, stronger effect = lower value
[5] = locus YDL134C, strain PPH21, stronger effect = lower value
[6] = locus YDR150W, strain NUM1, stronger effect = lower value
[7] = locus YEL061C, strain CIN8, stronger effect = lower value
[8] = locus YGR078C, strain PAC10, stronger effect = lower value
[9] = locus YHR087W, strain rtc3, stronger effect = lower value
[10] = locus YJR075W, strain HOC1, stronger effect = lower value
[11] = locus YLR039C, strain RIC1, stronger effect = lower value
[12] = locus YLR058C, strain SHM2 (second series), stronger effect = lower value
[13] = locus YLR085C, strain ARP6, stronger effect = lower value
[14] = locus YLR262C, strain YPT6, stronger effect = lower value
[15] = locus YML094W, strain GIM5, stronger effect = lower value
[16] = locus YMR219W, strain ESC1, stronger effect = lower value
[17] = locus YMR263W, strain SAP30, stronger effect = lower value
[18] = locus YMR307W, strain GAS1, stronger effect = lower value
[19] = locus YNL153C, strain GIM3, stronger effect = lower value
[20] = locus YNL298W, strain CLA4 (second series), stronger effect = lower value
[21] = locus YNL322C, strain KRE1, stronger effect = lower value
[22] = locus YNR030W, strain Alg12, stronger effect = lower value
[23] = locus YPL055C, strain LGE1, stronger effect = lower value
[24] = locus YPL241C, strain CIN2, stronger effect = lower value
[25] = locus YPR135W, strain CTF4, stronger effect = lower value

Measured: normalized growth

CCc1ccn2cc(Nc3ccccc3Cl)nc2c1
inactive: locus YAR019C, strain CDC15, stronger effect = lower value 0.983 | locus YBL105C, strain PKC1, stronger effect = lower value 0.976 | locus YBR135W, strain CKS1, stronger effect = lower value 0.98 | locus YBR136W, strain MEC1, stronger effect = lower value 0.968 | locus YBR160W, strain CDC28, stronger effect = lower value 0.971 | locus YDL017W, strain CDC7, stronger effect = lower value 0.974 | locus YDL028C, strain MPS1, stronger effect = lower value 0.98 | [1] 0.982 | locus YDL108W, strain KIN28, stronger effect = lower value 0.976 | locus YDL132W, strain cdc53, stronger effect = lower value 0.985 | locus YDL214C, strain PRR2, stronger effect = lower value 0.945 | locus YDR052C, strain DBF4, stronger effect = lower value 0.993 | locus YDR054C, strain cdc34, stronger effect = lower value 0.959 | locus YDR226W, strain ADK1, stronger effect = lower value 0.985 | locus YDR477W, strain SNF1, stronger effect = lower value 0.947 | locus YER123W, strain YCK3, stronger effect = lower value 0.898 | locus YER133W, strain GLC7, stronger effect = lower value 0.947 | locus YFL009W, strain cdc4, stronger effect = lower value 0.983 | locus YFL029C, strain CAK1, stronger effect = lower value 0.98 | locus YFR003C, strain YPI1, stronger effect = lower value 0.973 | locus YFR019W, strain FAB1, stronger effect = lower value 0.948 | locus YFR028C, strain CDC14, stronger effect = lower value 0.978 | locus YGR040W, strain KSS1, stronger effect = lower value 0.91 | locus YGR052W, strain FMP48, stronger effect = lower value 1.01 | locus YGR092W, strain DBF2, stronger effect = lower value 0.898 | [2] 0.965 | locus YHR079C, strain IRE1, stronger effect = lower value 0.96 | locus YHR082C, strain KSP1, stronger effect = lower value 0.998 | locus YHR205W, strain SCH9, stronger effect = lower value 0.959 | locus YIL147C, strain SLN1, stronger effect = lower value 0.973 | locus YJL095W, strain BCK1, stronger effect = lower value 0.96 | locus YJL128C, strain PBS2, stronger effect = lower value 0.967 | locus YJL157C, strain FAR1, stronger effect = lower value 0.906 | locus YJR016C, strain ILV3, stronger effect = lower value 0.987 | locus YJR066W, strain TOR1 (second series), stronger effect = lower value 0.895 | locus YJR066W, strain TOR1, stronger effect = lower value 0.973 | locus YKL048C, strain ELM1, stronger effect = lower value 0.984 | locus YKL067W, strain YNK1, stronger effect = lower value 0.962 | locus YKL101W, strain HSL1, stronger effect = lower value 0.949 | locus YKL193C, strain SDS22, stronger effect = lower value 0.979 | locus YKL203C, strain TOR2, stronger effect = lower value 0.973 | locus YLR113W, strain HOG1, stronger effect = lower value 0.916 | locus YLR133W, strain CKI1, stronger effect = lower value 0.928 | locus YLR403W, strain SFP1, stronger effect = lower value 0.886 | locus YML070W, strain DAK1, stronger effect = lower value 0.917 | locus YMR001C, strain CDC5, stronger effect = lower value 0.978 | locus YMR205C, strain PFK2 (second series), stronger effect = lower value 0.966 | locus YMR277W, strain FCP1, stronger effect = lower value 0.981 | locus YNL006W, strain LST8, stronger effect = lower value 0.997 | locus YNL020C, strain ARK1, stronger effect = lower value 0.94 | locus YNL161W, strain CBK1, stronger effect = lower value 0.98 | locus YNL183C, strain NPR1, stronger effect = lower value 0.973 | locus YNL207W, strain RIO2, stronger effect = lower value 0.972 | locus YNL222W, strain SSU72, stronger effect = lower value 0.973 | locus YNL307C, strain MCK1 (second series), stronger effect = lower value 0.917 | locus YOL078W, strain AVO1, stronger effect = lower value 0.981 | locus YOL136C, strain PFK27, stronger effect = lower value 0.926 | locus YOR061W, strain CKA2, stronger effect = lower value 0.963 | locus YOR119C, strain RIO1, stronger effect = lower value 0.985 | locus YOR231W, strain MKK1, stronger effect = lower value 0.905 | locus YOR329C, strain SCD5, stronger effect = lower value 0.972 | locus YPL031C, strain PHO85, stronger effect = lower value 0.911 | locus YPL153C, strain RAD53, stronger effect = lower value 0.912 | locus YPL204W, strain HRR25, stronger effect = lower value 0.921 | locus YPL209C, strain IPL1, stronger effect = lower value 0.976 | locus YPL256C, strain CLN2, stronger effect = lower value 0.917 | locus YPR025C, strain CCL1, stronger effect = lower value 0.983 | locus YPR106W, strain ISR1, stronger effect = lower value 0.971 | locus YPR111W, strain DBF20, stronger effect = lower value 0.97 | strain NNK1, stronger effect = lower value 0.981 | strain TSCII, stronger effect = lower value 0.983

O=C1CCC(c2cccs2)=NN1
inactive: [3] 0.979 | [4] 1 | [1] 0.974 | [5] 1 | [6] 0.986 | [7] 0.987 | [8] 0.99 | [2] 1.03 | [9] 0.999 | locus YJR043C, strain POL32, stronger effect = lower value 1 | [10] 1.01 | [11] 0.993 | [12] 1 | [13] 0.998 | [14] 1.02 | [15] 1 | [16] 0.997 | [17] 1.03 | [18] 1.09 | [19] 0.998 | [20] 1.01 | [21] 0.985 | [22] 1 | locus YOL006C, strain TOP1, stronger effect = lower value 0.99 | [23] 1.01 | [24] 1.05 | [25] 0.901

CC(=O)c1ccc(-c2cccs2)s1
active: [2] 0.58 | [11] 0.777 | [13] 0.606 | [19] 0.878
inactive: [3] 0.95 | [4] 0.963 | [1] 0.944 | [5] 0.999 | [6] 0.953 | [7] 0.939 | [8] 0.989 | [9] 0.992 | locus YJL187C, strain SWE1, stronger effect = lower value 0.978 | [10] 0.995 | [12] 0.972 | [14] 0.855 | [15] 0.887 | [16] 0.981 | [17] 1 | [18] 0.95 | locus YNL128W, strain TEP1, stronger effect = lower value 0.98 | [20] 0.901 | [21] 0.985 | [22] 0.966 | [23] 0.9 | [24] 0.869 | [25] 0.69
